High-throughput results deposited in PubChem BioAssay by National Center for Advancing Translational Sciences (NCATS).
Shown are actives, neighbours in structure and some others; about 7.5% of the full set was active somewhere.
TSHR antag = antagonists of human thyroid stimulating hormone receptor. activity change, negative = inhibition, % at 11.5 µM. actives 0.2% (n = 330,000). P16473. TSHR-expressing cells, TSH-stimulated cAMP HTRF, 2 h; stronger effect = lower value;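 active = activity change below a set negative limit, meaning inhibition stronger than a set level, cut at about -70% in these data; inconclusive = activity change between two set negative limits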
Target sequence (P16473 whole entry, looked up): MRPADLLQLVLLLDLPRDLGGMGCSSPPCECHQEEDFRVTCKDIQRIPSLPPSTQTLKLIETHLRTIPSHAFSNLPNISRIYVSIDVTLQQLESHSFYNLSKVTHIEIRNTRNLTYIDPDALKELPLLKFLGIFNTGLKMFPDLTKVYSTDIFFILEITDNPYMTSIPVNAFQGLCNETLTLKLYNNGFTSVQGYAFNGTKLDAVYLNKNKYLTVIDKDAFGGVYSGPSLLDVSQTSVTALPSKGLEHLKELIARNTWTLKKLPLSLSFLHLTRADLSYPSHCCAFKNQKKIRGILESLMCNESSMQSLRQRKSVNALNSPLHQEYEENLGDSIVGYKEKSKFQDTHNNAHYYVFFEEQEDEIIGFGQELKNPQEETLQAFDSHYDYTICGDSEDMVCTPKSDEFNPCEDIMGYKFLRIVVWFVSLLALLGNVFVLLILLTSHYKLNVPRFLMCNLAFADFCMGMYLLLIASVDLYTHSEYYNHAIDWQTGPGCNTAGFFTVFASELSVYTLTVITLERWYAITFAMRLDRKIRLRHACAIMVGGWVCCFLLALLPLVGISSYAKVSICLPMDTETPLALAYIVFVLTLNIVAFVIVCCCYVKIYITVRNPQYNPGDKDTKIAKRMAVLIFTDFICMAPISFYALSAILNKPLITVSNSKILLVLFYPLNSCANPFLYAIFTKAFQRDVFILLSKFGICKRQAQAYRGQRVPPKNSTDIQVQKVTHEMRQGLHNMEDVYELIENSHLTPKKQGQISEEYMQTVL
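Cell-based HTRF cAMP assay; TSHR cells + compound, TSH EC80 (4nM final), 2 h, 37 deg C. Lysis with anti-cAMP cryptate and cAMP-d2, 30 min RT, read 665/620 nm.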
Gal4-VP16 FLuc = Gal4-VP16 reporter inhibition counter-screen; actives 3.5% (n = 310,000); Potency, µM (titrated, usually from 53.6 µM), without a hit: top-dose activity, negative = inhibition, actives largely listed as inhibitors; AID 2546; Drosophila S2 Gal4-VP16 UAS-luciferase, luminescence, 20 h;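 note: Gal4-VP16 expression switched on by copper sulfate through the metallothionein promoter; potency is the fitted concentration of half-maximal effect; nearly all actives have a fitted effect of over 50% in size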
B2AR arrestin = recruits beta-arrestin to the human beta2-adrenergic receptor | beta-arrestin recruitment to beta2AR, cell-based reporter | Potency, µM (titrated, usually from 46.1 µM), inactives show top-dose activation, most hits filed as activators | actives 0.02% (n = 330,000) | AID 492947;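 note: potency is the fitted concentration of half-maximal effect; 0% = DMSO controls and full agonism = EC100 isoproterenol or metaproterenol; nearly all actives have a fitted effect of over 65% in size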
RORgamma inh = ROR gamma (mouse) transcription inhibition | P51450 | actives 5.4% (n = 310,000) | AID 2551 | Potency, µM (top dose mostly 53.6 µM), for inactives: top-dose activity change, negative = inhibition, most hits filed as inhibitors | Drosophila S2 Gal4-RORgamma UAS-luciferase reporter, 20 h; note: potency is the fitted concentration of half-maximal effect; nearly all actives have a fitted effect of over 60% in size
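Luminescence from a UAS-regulated Photinus luciferase reporter in stably transfected Drosophila Schneider cells is measured; decreased signal marks ROR gamma inhibition. Fusion expression is induced by 700 uM copper sulfate for 20 hr.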
ELG1 DNA repair = ELG1-dependent DNA repair inhibition; HEK293T ELG1-luciferase reporter, luminescence, 16 h; DNA damage induced by 5-fluorouridine; Potency, µM (highest dose often 46.1 µM), without a hit: at the highest dose activity change, negative = inhibition, most hits filed as inhibitors; actives 2.3% (n = 330,000); note: potency is the fitted concentration of half-maximal effect; nearly all actives have a fitted effect of over 55% in size
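In this reporter screen, reduction of luminescence relative to DMSO vehicle indicated activity. Compounds and 5-fluorouridine were added together to 2,000 cells per well, incubated for 16 hr at 37 °C, then developed with ONE-Glo.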
* hit, by the source's call; u = inconclusive; x = no result given; [ ] = dose if it differs, or a comment. Unless noted, calls come from the whole dose curve; as a rule, active = well fitted curve in the direction sought with a large enough effect; inconclusive = small, poorly fitted or top-dose-only effect, or another doubt; inactive = no such curve, though single readings can be large; an effect the other way counts as inactive or inconclusive. Unless noted, % is set by controls: 0 for no effect and ±100 for the full control effect.

SMILES	TSHR antag	Gal4-VP16 FLuc	B2AR arrestin	RORgamma inh	ELG1 DNA repair
Cc1cccc(-n2c(-c3ccoc3C)n[nH]c2=S)c1	-15	u	0%	8.9µM*	10%
Cc1ccccc1OCC(=O)NNC(=S)NC(=O)c1ccccc1[N+](=O)[O-]	6	-24%	0%	-8%[10 µM]	-5%
Cc1cc(NC(=O)CCCSc2nc(-c3ccco3)cc(C(F)(F)F)n2)n(-c2ccccc2)n1	-22	-12%	4%	3%	16µM*
O=C(O)C(Oc1ccc2ccc(=O)oc2c1)c1ccccc1 (centres undefined)	x	1%	x	8%	x
CCCCN1CCC[C@@H]1CNC(=O)c1cc(C#N)c2ccccc2c1OC	x	-1%	x	16%	x
O=C(CSc1nnc(CNc2ccc(Cl)cc2)o1)Nc1nc2c(s1)CCCC2	4	u	-3%	11µM*	-26%
COc1ccc(NC(=S)NC(NC(=O)c2cccc(Cl)c2)C(Cl)(Cl)Cl)c([N+](=O)[O-])c1 (centres undefined)	-25	u	0%	u	16µM*
CCN1C(=O)/C(=C/c2ccc(C)o2)N(C)C1=S	11	13µM*	0%	u	u
Cc1cc(-c2ccccc2)cc(-c2ccccc2)[n+]1C	20	u	-1%	19%	12µM*
N#Cc1ccsc1NC(=O)c1ccccn1	1	5µM*	0%	2.8µM*	u
c1cc2c3c(cccc3c1)C(N1CCCCC1)=N2	-6	0%	0%	u	-24%
COc1ccc(C2=Nn3c(nnc3-c3ccccc3C)SC2)cc1	x	3%	x	19%	x
CCOC(=O)c1sc(NC(=O)CNCc2ccccn2)c(C(=O)OCC)c1C	7	u	0%	7.9µM*	12µM*
CCCCCCC1=Cc2cc(OC)c(OC)cc2C(C(C(C)=O)C(=O)OCC)O1 (centres undefined)	x	-10%[10 µM]	x	-13%[10 µM]	x
O=C(NNC(=S)NCc1ccco1)c1ccccc1Br	-15	-20%	0%	0.89µM*	1%
CSCC[C@H](NC(=O)Nc1ccc(Oc2ccccc2)cc1)C(=O)O	-25	1%	0%	-4%	0%
COC(=O)C1CCCN1S(=O)(=O)c1ccc2ccccc2c1 (centres undefined)	-78*	4%	-1%	-7%	5%
CN(C)C(=O)/C=C\c1cn(-c2ccccc2)nc1-c1ccc2c(c1)OCCO2	-4	-5%	0%	u	16µM*
CC1=NN(C(=O)c2ccc(Cn3nc(C)c([N+](=O)[O-])c3C)o2)C(O)(C(F)(F)F)C1 (centres undefined)	-5	7.1µM*	-1%	2.5µM*	u
Cc1ccc(/C=C2/SC(=S)N(CCCC(=O)Nc3cc([N+](=O)[O-])ccc3O)C2=O)cc1	-7	u	0%	7.9µM*	19%
Cc1nn(-c2ccccc2)c(Cl)c1/C=N/NC(=O)c1ccco1	-13	-2%	0%	22%	u
CC1(C)CC(=O)C(C=Nc2ccc(C(=O)c3ccccc3)cc2N=CC2=C(O)CC(C)(C)CC2=O)=C(O)C1	-3	-9%	0%	16µM*	-5%
CCOC(=O)[C@@H]1[C@H]2COc3ccc(Br)cc3[C@@H]2N2C(=O)N(c3ccc(F)cc3)C(=O)[C@]12C	2	0%	-1%	5%	13%
CCc1n[nH]c(=S)n1/N=C/c1ccc(N(C)c2ccccc2)cc1	2	u	0%	4.5µM*	u
COc1ccc(-c2cn3ccccc3n2)cc1	-10	13µM*	0%	6.3µM*	u
SMILES	TSHR antag	Gal4-VP16 FLuc	B2AR arrestin	RORgamma inh	ELG1 DNA repair
CCN1C(c2ccccc2)=C(c2ccccc2)S/C1=C/C=C1\SC(=S)N(C)C1=O	-4	1%	0%	29%	10µM*
CCOC(=O)c1c(-c2ccc(C)o2)csc1NC(=O)CN1CCN(CC)CC1	-2	5%	-1%	-1%	-9%
O=C(COc1ccc(Nc2ccccc2)cc1)Nc1ccncc1	-12	x	0%	x	18µM*
CCOc1ccc(NC(=O)c2ccc(F)c(S(=O)(=O)N3CCN(c4ccccn4)CC3)c2)cc1	-24	u	-1%	34%	9.2µM*
CCC[n+]1cn(/C(C(=S)Nc2cccc(Cl)c2C)=C(/[O-])c2ccc(OC)c(OC)c2)c2ccccc21	0	u	0%	14µM*	u
CC1=NN(C(=O)COc2cc(C)ccc2C(C)C)C(O)(c2ccccc2)C1 (centres undefined)	-16	18µM*	0%	11µM*	21µM*
CC(C)Cn1nnnc1S(=O)(=O)Cc1ccccc1	x	7%	x	14%	x
Cc1ccc(/C=N\NC(=O)c2cc([N+](=O)[O-])cc([N+](=O)[O-])c2)o1	-2	u	0%	2.5µM*	-24%
O=c1oc(CCCO)cc2ccc(/C=C/c3cccc([N+](=O)[O-])c3)cc12	-19	x	0%	x	u
CC1CCC(NC(=O)CNC(=O)Cc2cccc3ccccc23)CC1 (centres undefined)	6	7%	-1%	-5%	-2%
COCn1c(-c2ccc(OC)cc2)nc2ccccc21	16	0%	0%	u	u
Cc1ccccc1NC(=S)N(Cc1ccccc1)Cc1cccnc1	-6	22%	0%	u	1%
Clc1ccc2nc(-c3ccccn3)c(Nc3ccc4c(c3)OCO4)n2c1	0	u	0%	7.9µM*	u
O=C(c1ccc(Cn2c(=S)[nH]c3ccc(N4CCOCC4)cc3c2=O)cc1)N1CCN(c2ccc(F)cc2)CC1	-23	0%	1%	u	u
CCOC(=O)c1cnc2ccc(C)cc2c1Sc1ccc(F)cc1	16	28µM*	0%	u	0%
COC(=O)c1c(NC(=O)C2CC2)sc2c1CCCC2	-14	-11%	0%	u	2%
Cc1cc(C)n2nc(C(=O)N/N=C/c3cccc(Cl)c3)nc2n1	0	1%	-1%	5%	3%
Fc1cccc(NC(=S)N2CCn3cccc3C2c2cccnc2)c1 (centres undefined)	-3	-1%	0%	9%	-23%
CN1CCN(C(=S)NC(=O)c2ccccc2Br)CC1	2	11µM*	-1%	7.1µM*	13%
CCN(CC)CCn1c(=S)[nH]c2cc(Cl)ccc2c1=O	21	u	0%	13µM*	4%
CCN(CC)S(=O)(=O)c1ccc(-c2nnc3sc4cccc(C)c4n23)cc1	6	-2%	0%	2.2µM*	23µM*
O=C(O)c1cc(N(Cc2ccccc2O)Cc2ccccc2O)ccc1O	x	-2%	x	-21%	x
CCCCCC[n+]1c(-c2ccccc2)csc1Nc1ccccc1	-10	8%	0%	-4%	1%
